ALOX12 inhib: 12-hLO (ALOX12) enzyme inhibition; P18054; 150,000 tested, 0.12% active; Potency, µM (top dose mostly 57.1 µM), without a hit: top-dose activity change, negative = inhibition, hits mostly inhibitors; purified 12-hLO, xylenol orange hydroperoxide absorbance; also: potency is read from the fitted curve at half-maximal effect; nearly all actives have a fitted effect of over 55% in size
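Xylenol orange chromogenic assay: hydroperoxide from 12hLO oxidises Fe(II), giving red-shifted Fe(III)-XO absorbance. Conditions: 150 nM enzyme, 40 uM arachidonic acid, 25 mM Hepes pH 7.0, 0.01% Triton X-100, 30 min, room temperature.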
IMPase Li cell: cell-permeable IMPase inhibitors with lithium potentiation. Potency, µM (titrated, usually from 59.4 µM), inactives show at the top dose activity, negative = IMPase inhibition, most hits filed as inhibitors. 210,000 tested, 0.35% active. AID 1457. CHO-M1 cells, IP1 TR-FRET (IP-One), carbachol + lithium;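 also: IP1 builds up when IMPase is blocked and the TR-FRET signal falls; potency is read from the fitted curve at half-maximal effect; plate controls were basal vehicle for no effect and high inhibitor control for full effect; nearly all actives have a fitted effect of over 50% in size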
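Readout is a homogeneous TR-FRET IP1 immunoassay (Ex 320, Em 665 and 620), where raised cytosolic IP1 lowers signal. Cells were CHO-M1 treated 30 min at 37C with test compounds plus a little lithium; AC50 values came from Hill-equation fitting.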
HPGD inh: blocks human HPGD enzyme activity; P15428; purified HPGD, NADH fluorescence kinetic, PGE2 substrate; Potency, µM, for inactives: top-dose activity change, negative = inhibition, usual class: inhibitors; 150,000 tested, 4.3% active; AID 894; active = well fitted inhibition curve with a large enough effect, not every such curve was filed as active; inconclusive = small, poorly fitted or top-dose-only effect, or another doubt; inactive = no such curve, though single readings can be large or run the other way; also: potency is read from the fitted curve at half-maximal effect
Target sequence (P15428 whole entry, looked up): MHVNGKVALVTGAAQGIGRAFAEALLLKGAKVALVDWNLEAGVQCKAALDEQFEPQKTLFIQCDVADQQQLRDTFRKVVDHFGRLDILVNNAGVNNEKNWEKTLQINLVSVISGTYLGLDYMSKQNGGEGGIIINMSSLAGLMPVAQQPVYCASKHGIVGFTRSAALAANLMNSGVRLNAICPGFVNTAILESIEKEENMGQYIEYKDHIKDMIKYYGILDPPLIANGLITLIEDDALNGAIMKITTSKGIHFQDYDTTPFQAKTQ
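20 nM HPGD preincubated 15 min at room temperature with compound in 50 mM Tris-HCl pH 8, 0.01% Tween 20. Started with 1 mM NAD+ and 30 uM prostaglandin E2; NADH fluorescence (360/450 nm) read 5 times over 30-s intervals, last minus first.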
IMPase inh: membrane-permeable compound that blocks inositol monophosphatase; P97697; 120,000 tested, under 10 active; CHO-M1 cells, IP1 accumulation, HTRF TR-FRET ratio; inhibition (IP1 accumulation), % at 46.1 µM; active = well fitted curve in the direction sought with a large enough effect in the signal ratio, not every such curve was filed as active; inconclusive = small, poorly fitted or top-dose-only effect, or a change in a side signal; inactive = no such curve, though single readings can be large or run the other way; the % refers to the signal ratio;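 also: cells stimulated with carbachol in lithium chloride buffer; plate controls were DMSO basal wells for no effect and reference inhibitor wells for full effect; higher means more IMPase inhibition seen as more IP1 and lower FRET ratio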
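The IP-One HTRF competitive assay in carbachol-stimulated CHO-M1 cells quantifies cellular IP1. Compounds spanned up to 46 uM final, and activity is expressed as AC50 from concentration-response fits of the ratio and donor data.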
PNC inhibitor: inhibitors of perinucleolar compartment assembly | PC3M PTB-GFP, PNC prevalence imaging, 16 h; hits give low values | activity change (PNC), negative = inhibition, % at 10 µM | 140,000 tested, 3.1% active | AID 2417;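 active = readout at or below -70, meaning at least 70% loss of cells showing the perinucleolar compartment, a nuclear body marking cancer cells; inconclusive = readout between -30 and a set limit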;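 also: plate controls were DMSO wells for no effect and camptothecin positive control wells for full effect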
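PC3M cells stably expressing PTB-GFP, 750–1000 cells/well, treated 16 h at 37 °C with compound (23 nl of library stock), in duplicate. After paraformaldehyde fixation and Hoechst stain, imaged at 20x; PNC prevalence scored by image analysis.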
ALDH1A1 inh: inhibitors of human aldehyde dehydrogenase 1A1 | Purified ALDH1A1, NADH fluorescence, propionaldehyde substrate | Potency, µM (highest dose often 75.3 µM), inactives show at the top dose activity, negative = inhibition, most hits filed as inhibitors | P00352 | 220,000 tested, 7.3% active; active = well fitted inhibition curve with a large enough effect, not every such curve was filed as active; inconclusive = small, poorly fitted or top-dose-only effect, or another doubt; inactive = no such curve, though single readings can be large or run the other way;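 also: potency is read from the fitted curve at half-maximal effect; plate controls were no enzyme wells and a reference inhibitor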
Target sequence (P00352 whole entry, looked up): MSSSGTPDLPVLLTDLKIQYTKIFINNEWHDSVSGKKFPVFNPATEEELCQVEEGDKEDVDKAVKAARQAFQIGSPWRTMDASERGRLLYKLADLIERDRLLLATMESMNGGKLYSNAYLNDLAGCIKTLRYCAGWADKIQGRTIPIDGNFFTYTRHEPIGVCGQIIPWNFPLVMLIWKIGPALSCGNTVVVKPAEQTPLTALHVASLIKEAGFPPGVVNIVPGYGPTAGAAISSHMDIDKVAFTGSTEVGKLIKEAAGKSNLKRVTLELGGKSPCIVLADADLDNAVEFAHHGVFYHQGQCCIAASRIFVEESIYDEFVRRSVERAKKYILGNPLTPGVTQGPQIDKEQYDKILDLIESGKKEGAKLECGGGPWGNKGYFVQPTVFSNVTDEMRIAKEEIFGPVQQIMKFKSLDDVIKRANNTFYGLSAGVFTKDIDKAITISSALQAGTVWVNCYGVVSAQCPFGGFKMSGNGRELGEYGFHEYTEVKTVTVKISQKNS
* marks the source's active call; other numbers are inactive results; ? = inconclusive; . = no result shown; [ ] = another dose, or the depositor's remark. Most compounds without a hit are left out; they make up all but 11% or so of the library. Unless noted, calls follow the shape of the dose curve; as a rule, active = well fitted curve in the direction sought with a large enough effect; inconclusive = small, poorly fitted or top-dose-only effect, or another doubt; inactive = no such curve, though single readings can be large; an effect the other way counts as inactive or inconclusive. Unless noted, % is scaled to controls: 0 for no effect and ±100 for the full control effect.

SMILES	ALOX12 inhib	IMPase Li cell	HPGD inh	IMPase inh	PNC inhibitor	ALDH1A1 inh
Cc1cc(NC(=O)c2cc(-c3ccccn3)nc3ccccc23)no1	1%	-12%[38.3 µM]	-4%	3	-3	-8%
Nc1nc(SCCc2ccccc2)c2[nH]cnc2n1	-3%[11.4 µM]	-2%	?	.	.	?
Cc1ccc(/C=C/C(=O)Nc2nccs2)o1	-1%	-1%	25µM*	.	-18	?
Cc1cc(C2=NNC(=NC3CC3)SC2)c(C)n1-c1ccccc1F	-5%	-11%	?	.	-27	8.9µM*
COc1ccc2nc(NS(=O)(=O)c3ccc(NC(C)=O)cc3)sc2c1	-3%	-11%[38.3 µM]	28µM*	-3	0	-8%
CCOC(=O)c1sc2nc(C)nc(SCC(=O)NC3CCS(=O)(=O)C3)c2c1C (centres undefined)	.	13µM*	.	.	.	?
CCCc1cc(N2CCCC(C(=O)Nc3ccc(OC)cc3OC)C2)n2ncnc2n1 (centres undefined)	2%	0%[38.3 µM]	28µM*	-13	27	?
O=C1C=C(NCc2ccco2)CC(c2ccc(Cl)cc2)C1 (centres undefined)	-12%	16%[38.3 µM]	-8%	-5	?	6%
N[C@H](C(=O)O)c1nn[nH]n1	-3%	5%	-1%	-1	.	3%
CCc1ccccc1NC(=O)c1nnn(CC(=O)Nc2cccc(C)c2)c1N	1%	-4%[38.3 µM]	-9%	-12	20	-17%
Cc1cc(O)ccc1Nc1nc(-c2sc(N)nc2C)cs1	-2%	36%[38.3 µM]	16µM*	-12	9	8.9µM*
COCCN(C(=O)Cc1cccs1)C(C(=O)NC1CCCC1)c1ccc(OC)c(OC)c1 (centres undefined)	.	-14%	.	.	.	-14%
Cc1nc2scc(C)n2c(=O)c1S(=O)(=O)N1CCN(c2cccc(C(F)(F)F)c2)CC1	.	.	.	1	.	.
CSc1ccc(C(=O)C2CCCN(C(=O)c3cc4cc(F)ccc4[nH]3)C2)cc1 (centres undefined)	.	13%	.	.	.	-3%
CCCC(C)c1nnc(NC(=O)CN2C(=O)c3ccccc3C2=O)s1 (centres undefined)	.	4%	.	.	.	28µM*
O=C(NC(=S)Nc1ccc(N2CCOCC2)cc1)c1cncc(Br)c1	-2%	-2%	18µM*	.	23	?
CCOC(=O)C1CCN(C(=O)COc2ccc(Cl)cc2C)CC1	-11%	41%[38.3 µM]	-9%	7	-87*	?
COc1ccc(C(C)=O)cc1COC(=O)c1cnc(C)cn1	-5%	15%[38.3 µM]	-8%	4	14	-5%
O=C(CN1CCCN(S(=O)(=O)c2ccc(F)cc2)CC1)Nc1ccccc1Br	-6%	5%	-14%	24	-2	28µM*
CCOC(=O)C1CCCN(C(=S)Nc2ccc(F)cc2)C1 (centres undefined)	.	2%	.	.	.	2%
COCCCNC(=O)c1c[nH]c2ccc(S(=O)(=O)N3CCC4(CC3)OCCO4)cc2c1=O	.	-6%	.	.	.	?
COc1ccccc1/C=C/C=N/N1CCN(Cc2ccc(Cl)cc2)CC1	-20%	20%[38.3 µM]	-25%	6	21	18µM*
CCCCOC(=O)CNc1n[nH]c(=S)[nH]c1=O	-2%	4µM*	25µM*	?	?	?
COc1ccccc1NC(=O)CSc1nc(O)c(C/C=C/c2ccccc2)c(=O)[nH]1	.	.	.	12	.	.
Cc1ccc(N2C(=O)CSC2=S)cc1C	.	7%	.	.	.	?
SMILES	ALOX12 inhib	IMPase Li cell	HPGD inh	IMPase inh	PNC inhibitor	ALDH1A1 inh
O=C(CC1(O)C(=O)N(Cc2ccccc2)c2ccc(Br)cc21)c1ccccc1 (centres undefined)	.	.	.	18	.	.
COc1ccc(-c2nc3cnc(Oc4cccc(Cl)c4)nc3n(C[C@H]3CCCO3)c2=O)cc1	.	-8%	.	.	.	?
Oc1ccc([C@@H]2CNCc3sccc32)cc1O	6%	.	.	3	.	.
CC(=O)c1ccc(NC(=O)CN2CCN(c3ncccn3)CC2)cc1	-14%	14%[38.3 µM]	-5%	-9	18	8.9µM*
c1ccc(-c2nnc(SCC3CCCO3)nc2-c2ccccc2)cc1 (centres undefined)	.	.	.	.	.	13µM*
Cc1ccc(NC(=S)NNc2ccc([N+](=O)[O-])cc2S(=O)(=O)Nc2ccccc2C(=O)O)cc1C	?	3%	?	.	-26	?
CCN(CC)c1ccc(/C=C(\C#N)C(N)=O)cc1	.	31%	.	.	.	32µM*
Cc1[nH]nc2c1/C(=N/O)CC(c1ccccc1)C2 (centres undefined)	0%	-8%[38.3 µM]	14µM*	6	37	-11%
Cc1cc(=O)oc2cc(O[C@@H]3O[C@H](C(=O)O)[C@@H](O)[C@H](O)[C@H]3O)ccc12	-3%	7%	?	-1	.	?
Cn1cccc1C(=O)N1CCC2(CCN(Cc3ccncc3)CC2)CC1	2%	10%	-1%	.	.	12%
COCCSc1nnc(NC(=O)C2CCCO2)s1 (centres undefined)	-4%	0%[38.3 µM]	-8%	-5	-24	5%
Cc1ccc(C(=O)OCC(=O)Nc2ccc(N(C)C)cc2)cc1NC(=O)c1ccco1	9%	36%[38.3 µM]	-17%	2	?	12µM*
CSc1oc(-c2ccc(F)cc2)nc1S(=O)(=O)c1ccccc1	-4%	-1%	?	9	-13	28µM*
CC(=O)Nc1ccc2nc(NS(=O)(=O)c3ccc(C)cc3)sc2c1	.	6%	.	.	.	-1%
O=[N+]([O-])c1cc(Cc2ccccc2)cc(C=Nc2ccc(N3CCOCC3)cc2)c1O	-2%	3%	5µM*	.	-21	?
O=C(COc1ccc(Cl)cc1Cl)Nc1ccc(C(=O)OC2CCCCC2)cc1	.	.	.	0	.	.
COC(=O)[C@H]1C[C@@H]1[C@H](NC(=O)c1cc(C)nn1C)c1ccccc1	1%	-2%	1%	.	.	?
C#Cc1ccc([C@@H]2C=C(C(=O)OCC=C)O[C@H](OCc3ccc(CO)cc3)C2)cc1	.	-2%	.	.	.	13µM*
COc1ccc(-n2c(SC(C)C(=O)Nc3ncc(Cl)cc3Cl)nc3ccccc32)cc1 (centres undefined)	-2%	21%	-24%	11	-111*	?
Cc1nc2ccccn2c1C(=O)NC1CCCCC1	-1%	6%[38.3 µM]	?	-3	-105*	?

Screening data: PubChem BioAssay, National Center for Advancing Translational Sciences (NCATS)
